Shown are actives, neighbours in structure and some others; about 2% of the full set was active somewhere.
KCNH2 3.1 block: KCNH2 3.1 (human) potassium channel inhibition; U2OS KCNH2 3.1, thallium flux FluxOr; active compounds read low; activity change, % (tested at about 1.8 µM); hit rate 0.95% among 340,000;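 active = maximum activity change below -70%; inconclusive = maximum activity change from -70% to -50%; inactive = maximum activity change above -50%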;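 note: thallium influx rate constant from kinetic fluorescence after stimulation buffer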
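Normalized rate constant (relative to positive and negative DMSO controls) derived from a 2 min kinetic fluorescence read after stimulation; U2OS cells expressing the 3.1 isoform via virus at 1.77 x 10^8 /mL.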
Six1-Eya2 inh: blocks human Six1 binding to Eya2; Q15475+O00167; AlphaScreen GST-Six1/His-Eya2 binding, biochemical; active compounds read low; activity change, % (concentration not given with the values); hit rate 0.56% among 360,000; AID 651725
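Six1/Eya2 binding was read as AlphaScreen signal after compounds were pinned into GST-Six1 plus His-tagged Eya2 (5X stock 250/500 nM) in pH 8.0 Tris/NaCl/TCEP buffer, beads added, then incubated 1 h, 37 C, dark.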
JMJD2E inh: blocks human JMJD2E demethylase activity. AID 2147. JMJD2E catalytic domain, FDH-coupled NADH fluorescence (FDH is formaldehyde dehydrogenase). hit rate 1.6% among 230,000. Potency, µM (highest dose often 57.1 µM), inactives show at the top dose activity change, negative = inhibition, hits mostly inhibitors. B2RXH2; active = well fitted inhibition curve with a large enough effect, not every such curve was filed as active; inconclusive = small, poorly fitted or top-dose-only effect, or another doubt; inactive = no such curve, though single readings can be large or run the other way;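 note: potency is the fitted concentration of half-maximal effect; 0% = wells with enzyme and -100% = buffer wells without enzyme; nearly all actives have a fitted effect of over 50% in size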
CtBP-E1A inh: CtBP/E1A binding inhibition | activity change, % (no concentration beside the values) | hit rate 0.49% among 340,000 | AID 651724 | AlphaScreen GST-E1A/His-CtBP binding, 1536-well; active compounds read low
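In 5 uL wells, 23 nL compound meets equimolar GST-E1A and His-CtBP (5X stock 125 nM each) for 2 h, 37 °C. Beads (5X, 50 ug/mL) then 1 h, 37 °C, dark.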
hERG WT inh: blocks the wildtype human KCNH2 potassium channel | Q12809 | U2OS, BacMam KCNH2, thallium flux FluxOr; active compounds read low | activity change, % at 1.84 µM | hit rate 0.37% among 340,000 | AID 720551;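 active = maximum activity change below -70%; inconclusive = maximum activity change between -70% and -50%; inactive = maximum activity change above -50%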
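U2OS cells transduced with wild-type KCNH2 virus are loaded with FluxOr dye for 45 min, and thallium flux is measured in kinetic reads before and after stimulation buffer. Rate constants are normalized to DMSO controls.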
Starred values were filed as active, the others as inactive; i = inactive; ? = inconclusive; · = not tested or not shown; ! = a repeat was not active; [ ] = dose if it differs, or a comment. Cut-off read from the data, not from the text of the source, unless noted: active = activity change below about -65%; inconclusive = mostly about -30% to -63%; inactive = weaker than that. Unless noted, % is set by controls: 0 for no effect and ±100 for the full control effect.

SMILES	KCNH2 3.1 block	Six1-Eya2 inh	JMJD2E inh	CtBP-E1A inh	hERG WT inh
CCC(C)C(=O)N[C@@H](c1ccccc1)[C@@H](O)C(=O)O[C@H]1C[C@@]2(O)[C@@H](OC(=O)c3ccccc3)C3[C@](C)(C(=O)[C@H](OC(C)=O)C(=C1C)C2(C)C)[C@@H](O)C[C@H]1OC[C@@]31OC(C)=O (stereo partly specified)	-14	2	·	2	-8
CC(=O)NN1C(=O)c2ccccc2NC1c1cccnc1 (stereo unspecified)	0	11	?	-10	-7
Fc1ccc(C(OCCN2CCN(CCCc3ccccc3)CC2)c2ccc(F)cc2)cc1	·	·	-1%	·	·
Cc1ccc(O)c(CN2CCC3CCC(C3)C2)c1 (stereo unspecified)	-3	-4	·	7	5
c1ccc2sc(C3CCNCC3)nc2c1	-1	0	·	-2	25
CC(=O)Nc1ccc(N=Cc2c(O)n(Cc3ccco3)c(=O)[nH]c2=O)cc1	0	-18	?	-2	-5
c1ccc(C2=NP(N3CCOCC3)(N3CCOCC3)=NC(N3CCOCC3)=N2)cc1	·	·	8%	·	·
CCCCCCCCCCCCCCCC[N+](C)(C)C	-2	11	-11%	8	-3
CCC1([N+](=O)[O-])COP(N)(=O)OC1 (stereo unspecified)	2	12	·	-2	8
Cc1ccc(C(=O)c2cc(Br)ccc2N)cc1	1	-9	-5%	1	6
Cc1c(N=Nc2c(O)n(Cc3ccccc3)c(=O)[nH]c2=O)c(=O)n(-c2ccccc2)n1C	0	-89*	7.1µM*	-72*	2
O=C(CCCN1CCC(n2c(=O)[nH]c3ccccc32)CC1)c1ccc(F)cc1	-71*	-2	-3%[25.5 µM]	-2	-11
O=c1c2ccccc2nc(/C=C/c2cccnc2)n1Cc1ccccc1	-6	-71*	7.9µM*	1	7
O=P(Oc1ccccc1)(Oc1ccccc1)C(Nc1ccccc1)c1ccccc1 (stereo unspecified)	-70*	8	1%	5	3
CCCCC(=O)N/N=C/c1c(O)n(CCCC)c(=S)[nH]c1=O	3	-74*	?	-66*	0
COc1cc2c(cc1-c1cc3cc4ccoc4cc3oc1=O)OCO2	·	·	-65%	·	·
Nc1cnn(-c2ccccc2)c(=O)c1Cl	1	-2	·	10	-12
CCN(CC)C(=O)c1ccc2c(c1)C1C(Cl)C(Sc3ccccc3[N+](=O)[O-])CC1C(C(=O)O)N2 (stereo unspecified)	1	?	?	?	0
Oc1cc(O)c2c(c1)OC(c1cc(O)c(O)c(O)c1)C(O)C2 (stereo unspecified)	·	·	1.4µM*	·	·
Cc1ccccc1-n1c(O)c(/C=N/NC(=O)c2ccncc2)c(=O)[nH]c1=O	-3	?	?	?	12
Cc1cc(/C=C2/C(=O)NC(=O)N(Cc3ccco3)C2=O)c(C)n1-c1ccccc1O	18	1	32µM*	3	2
COC(=O)C1=C(c2ccc(S(C)(=O)=O)cc2)C[C@@H]2CC[C@H]1N2C(=O)N1CCC(C)CC1	-99*	-1	·	3	-14
C=CCNC(=S)/N=C/c1c(O)[nH]c(=O)[nH]c1=O	-5	2	2.5µM*	-9	-8
CCCN1CCC[C@H](c2cccc(O)c2)C1	11	8	-5%	0	22
Clc1ccc2c(c1)C(c1ccccc1Cl)=NCc1nnc(N3CCN(CCSc4ccccc4)CC3)n1-2	-12	-3	-2%	-20	-153*
SMILES	KCNH2 3.1 block	Six1-Eya2 inh	JMJD2E inh	CtBP-E1A inh	hERG WT inh
COc1ccc(OC)c(N2C(=O)NC(=O)/C(=C\c3ccc([N+](=O)[O-])s3)C2=O)c1	8	-67*	22µM*	?	1
CN(C)c1ccc(C=C(C#N)C#N)cc1	10	6	7%	0	-7
C=CCN(c1ccc(C(=O)N(CC)CC)cc1)S(C)(=O)=O	-17	4	4%	0	3
CCCCC(=O)N/N=C/c1c(O)n(Cc2ccco2)c(=O)[nH]c1=O	-2	-75*	25µM*	?	-1
CC(C)(C)c1cc(C=C(C#N)C#N)cc(C(C)(C)C)c1O	-7	-9	19%	2	-1
O=P(Oc1ccccc1)(Oc1ccccc1)C(O)c1ccccc1 (stereo unspecified)	3	-3	·	1	6
O=[N+]([O-])c1cccc(CN2CCN(Cc3ccc(Br)cc3)CC2)c1	2	-20	25µM*	-10	-26
C=CCNC(=S)N1Cc2ccccc2-n2nncc2C1	17	14	·	6	-120*
COc1ccc(CN2CCN(Cc3ccccc3OC)CC2)cc1	-11	0	·	·	2
O=c1[nH]c(=O)n(-c2cccc3ccccc23)c(O)c1C=NCCCn1ccnc1	-1	2	9%	1	-8
CC(=O)N1CC[N+](C)(C)CC1	·	·	11µM*	·	·
COc1ccccc1N1CCN(Cc2ccc(SC)cc2)CC1	?	-9	·	·	23
O=C(Nc1cccc(C(F)(F)F)c1)c1cccn(Cc2ccc3c(c2)OC(F)(F)O3)c1=O	-4	4	-19%	13	0
C[N+]1(C)C2CCC1CC(OC(=O)C(CO)c1ccccc1)C2 (stereo unspecified)	-13	-6	10µM*!	·	1
COc1cc2c(cc1OC)[C@@H]1C(=O)c3ccc(OC)c(CC=C(C)C)c3OC1CO2 (stereo partly specified)	·	·	18µM*	·	·
CN(C)C(=S)SSC(=S)N(C)C	12	?	25µM*	?	13
CCOP1(=S)Oc2cc3c(cc2C(C(=O)OC)(C(F)(F)F)O1)OCO3 (stereo unspecified)	0	4	-9%	0	-15
CCN1CCN(S(=O)(=O)c2ccc(Cl)nc2)CC1	1	-20	2%	-5	8
CNCCc1c[nH]c2ccc(O)cc12	-3	-1	22µM*	-7	3
COc1ccccc1CN1CCN(Cc2ccc(Cl)cc2)CC1	-14	-5	20µM*	-7	i
CCCCCCn1c(=O)c(C(=O)Nc2c(C)n(C)n(-c3ccccc3)c2=O)c(O)c2ccccc21	20	-1	4%	8	1
O=C(OC1Cc2c(O)cc(O)cc2OC1c1cc(O)c(O)c(O)c1)c1cc(O)c(O)c(O)c1 (stereo unspecified)	·	·	2.5µM*	·	·
COC(=O)C1=C(c2ccccc2OCc2ccccc2)C[C@@H]2CC[C@H]1N2C(=O)NCc1ccc(Br)cc1	-82*	-6	·	-3	0
CCOc1ccc(-c2c(C)n(-c3ccc(OCC)cc3)c3[n+]2CCCCC3)cc1	-112*	5	0%	1	-8
COc1cc2c(cc1OC)[C@@H]1C(=O)c3ccc4c(c3OC1CO2)CC(C(C)C)O4 (stereo partly specified)	·	·	-7%	·	·
CC(=O)O[C@@]12CO[C@@H]1C[C@H](OC1OCC(O)C(O)C1O)[C@@]1(C)C(=O)[C@H](O)C3=C(C)[C@@H](OC(=O)[C@H](O)[C@@H](NC(=O)c4ccccc4)c4ccccc4)C[C@@](O)([C@@H](OC(=O)c4ccccc4)C12)C3(C)C (stereo partly specified)	-8	-10	·	0	3
CN1C(=O)NC(=O)/C(=C/c2ccc([N+](=O)[O-])s2)C1=O	-19	?	22µM*	?	0
N#CCCCCC#N	-1	9	·	-17	4
O=C(COc1ccccc1)c1cn(Cc2ccccc2)c2ccccc12	-21	35	2%	27	8
